Screening results as filed in PubChem.
Cruzain inh noDet: inhibitors of Trypanosoma cruzi cruzain without detergent | P25779 | Potency, µM, hits mostly inhibitors | purified cruzain, Z-FR-AMC fluorescence, no detergent | AID 1476 | 2.3% of 200,000 active; also: nearly all actives have a fitted effect of over 40% in size
Target sequence (P25779 123-467 limits assumed): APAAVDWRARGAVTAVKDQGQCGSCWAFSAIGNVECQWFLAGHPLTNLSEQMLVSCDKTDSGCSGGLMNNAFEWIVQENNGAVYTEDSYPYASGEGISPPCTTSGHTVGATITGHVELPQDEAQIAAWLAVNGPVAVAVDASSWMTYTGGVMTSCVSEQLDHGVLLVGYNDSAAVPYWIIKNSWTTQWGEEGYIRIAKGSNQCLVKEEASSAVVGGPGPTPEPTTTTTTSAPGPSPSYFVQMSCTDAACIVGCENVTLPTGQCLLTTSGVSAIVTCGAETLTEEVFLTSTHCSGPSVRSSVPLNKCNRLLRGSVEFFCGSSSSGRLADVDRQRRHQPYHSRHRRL
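Purified cruzain at 1.5 nM, pre-incubated 15 min with compound at room temperature in 100 mM sodium acetate pH 5.5, 5 mM DTT, 0.00005% Triton X-100. Reaction started with 2 uM Z-FR-AMC; AMC fluorescence increase over 60 s gives rate.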
Cruzain Triton: inhibitors of Trypanosoma cruzi cruzain with detergent. purified cruzain, Z-FR-AMC fluorescence, 0.01% Triton. Potency, µM, hits mostly inhibitors. 0.43% of 200,000 active. AID 1478; also: nearly all actives have a fitted effect of over 40% in size
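In this qHTS format, compounds are incubated with 1.5 nM cruzain for 15 min at room temperature before 2 uM Z-FR-AMC is added. Release of AMC is followed at 360/450 nm, and progress is taken as the 60 s fluorescence difference.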
Large screens that a line does not name were inactive. An excerpt weighted towards active compounds, which were near 2.5% of everything screened. Calls follow the shape of the dose curve; as a rule, active = well fitted curve in the direction sought with a large enough effect; inconclusive = small, poorly fitted or top-dose-only effect, or another doubt; inactive = no such curve, though single readings can be large; an effect the other way counts as inactive or inconclusive.

Cc1cccc(-n2c(C)cc(/C=C3/C(=N)N4C(c5ccccc5)=CSC4=NC3=O)c2C)c1	Cruzain inh noDet 5.01µM
Cc1cccc(C)c1NCc1nnc(SCC(=O)Nc2nc(-c3ccccc3)cs2)n1-c1ccccc1	Cruzain inh noDet inconclusive
CCOC(=O)c1[nH]c2c(c1Cc1ccccc1)C(=O)CC(c1ccc(C(C)(C)C)cc1)C2 (configuration not stated)	Cruzain inh noDet 10µM
Cc1ccccc1C1CC(=O)Oc2ccc(O)cc21 (configuration not stated)	none
Cc1ccc(-c2c(C)n3c4c(=O)n(C)c(=O)n(C)c4nc3n2CCCO)cc1	Cruzain inh noDet inconclusive
Cc1ccc(C)c(N2CCN(S(=O)(=O)c3ccc4[nH]c5c(c4c3)CCCCC5)CC2)c1	Cruzain inh noDet 7.9µM
Cc1c(NC(=O)c2ccccc2)cccc1[N+](=O)[O-]	none
Cc1ccc(Cn2c(SCC(C)C)nc3c2c(=O)[nH]c(=O)n3C)cc1	Cruzain inh noDet 10µM
Cc1nc(S(=O)(=O)N2CCN(c3cccc(Cl)c3)CC2)cn1C	none
CCOc1ccc(C2NC(=O)c3sc(=S)n(-c4ccccc4)c3N2)cc1 (configuration not stated)	none
N#Cc1c(NC(=S)NC(=O)c2ccccc2)sc2c1CCC2	none
O=C(NC(C(=O)N/N=C/c1ccccc1)c1n[nH]c(=O)c2ccccc12)c1ccccc1 (configuration not stated)	none
CC1=NN(c2nc(-c3ccc(C)cc3)cs2)C(=O)C1N=Nc1ccc2ccccc2c1 (configuration not stated)	Cruzain inh noDet 3.16µM
COc1ccc(S(=O)(=O)NCC(c2ccco2)N2CCN(c3ccc(F)cc3)CC2)cc1C (configuration not stated)	none
CCSc1nn(CC(=O)Nc2cccc(CC)c2)c(N)c1S(=O)(=O)c1ccccc1	none
COc1ccc2nc(N/C(N)=N/C(=S)Nc3ccc(C)c(C)c3)nc(C)c2c1	Cruzain inh noDet 13µM
N#C/C(=C\c1cn(Cc2ccc(C#N)cc2)c2ccccc12)C(=O)NCc1cccs1	Cruzain inh noDet inconclusive
Cc1cc(C)n(CC(O)Cn2c3ccccc3c3ccccc32)c(=O)n1 (configuration not stated)	Cruzain inh noDet inconclusive
CCOc1ccc(-c2cc3nc(C4CCN(C(=O)OC(C)(C)C)CC4)c(C(=O)Nc4cccc(Cl)c4C)cn3n2)cc1	Cruzain inh noDet 7.94µM
c1ccc2[nH]c(CSc3nc4ccccc4o3)nc2c1	Cruzain inh noDet 13µM
N#Cc1ccccc1CN1C(=O)c2ccccc2Sc2ccc(C(=O)OCc3ccco3)cc21	Cruzain inh noDet 25µM
O=C(NCCc1ccccc1)c1ccc(Cl)c([N+](=O)[O-])c1	none
CSc1ccc(Cn2nnc(C(=O)Nc3ccc(C)c(C)c3)c2N)cc1	Cruzain inh noDet 25.1µM
COC(=O)c1c(NC(=O)c2ccc(C)c(S(=O)(=O)Nc3ccccc3C)c2)sc2c1CCCC2	Cruzain inh noDet 7.9µM
COc1cc(Cl)c(NC(=O)CN(C)S(=O)(=O)c2ccc3c(c2)CCCC(=O)N3)c(OC)c1	none
Cc1oc(-c2ccc(C(=O)N(C)Cc3ccccc3)cc2)nc1CN1CCc2ccccc21	none
Cc1cccnc1Nc1nc(-c2ccc(O)cc2)cs1	none
CCCCCCN(CCCCCC)C(=O)Cc1c(-c2ccc(F)cc2)[nH]c2ccccc12	Cruzain inh noDet 32µM
Fc1ccccc1-n1ncc2c1ncn1nc(-c3ccccc3Cl)nc21	none
CCOc1ccc(-c2nnc(SCC(=O)NCc3ccccc3)o2)cc1	none
Cc1ccc(/C=C(\C#N)C(=O)Nc2ccc(Br)cc2)o1	none
O=C(c1ccc(COc2c(F)c(F)c(F)c(F)c2F)o1)N1CCN(Cc2ccc3c(c2)OCO3)CC1	Cruzain inh noDet inconclusive, Cruzain Triton 28.2µM
Cc1ccc(C)c(N2CCN(S(=O)(=O)c3ccc4[nH]c(=O)c(=O)[nH]c4c3)CC2)c1	none
CC1(C)CC2CC(C)(CN2C(=O)COC(=O)c2cc(Cl)cc(Cl)c2N)C1 (configuration not stated)	none
COc1ccc(S(=O)(=O)N2Cc3ccccc3CC2C(=O)Nc2ccc3c(c2)OCO3)cc1 (configuration not stated)	Cruzain inh noDet 25.1µM
COc1ccc(NS(=O)(=O)c2ccc(O)c(C(=O)OCC(=O)Nc3ccc4c(c3)OCCO4)c2)cc1	Cruzain inh noDet 7.94µM
COc1ccc(-c2noc(CC(=O)Nc3ccc(C)c(F)c3)n2)cc1	none
Cc1ccc(-c2nnn(CC(=O)N(c3ccccc3F)C(C(=O)NC3CCCC3)c3ccco3)n2)o1 (configuration not stated)	none
COc1ccc(N2C(=O)CC(S/C(N)=N/N=C(\C)c3cccs3)C2=O)cc1 (configuration not stated)	none
O=C1/C(=C/c2ccc([N+](=O)[O-])cc2)C=C(c2ccccc2)N1c1ccc(O)cc1	Cruzain inh noDet inconclusive
